Common to all, as to experiment: NCI-60 one-dose screen, 48 h (100 = growth as untreated, 0 = no growth, -100 = all killed)
One assay deals with NCI-H23 lung. The note with it: 10 µM unless noted.
For another assay, the system named is NCI-H226 lung. The note with it: 10 µM unless noted.
For the next assay, the system named is NCI-H322M lung. Particulars: 10 µM unless noted.
A further assay has as its system HOP-62 NSCLC. Particulars: 10 µM unless noted.
A further assay deals with HOP-92 NSCLC. Particulars: 10 µM.
The test system of the next assay is NCI-H522 lung. Particulars: 10 µM.
The test system of another assay is A549/ATCC NSCLC. The note with it: 10 µM unless noted.
A further assay concerns 786-0 renal. The note with it: 10 µM unless noted.
The test system of the next assay is COLO 205 colon. Particulars: 10 µM unless noted.

Compounds without any hit were thinned out: in the full panel of roughly 83,000, 20% have a hit.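 Negative percent growth values reflect cell death: -40 means 40% of the cells present at the start died, and -100 means all died.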 Values without a mark were called inactive. Calls of active or inactive are those of the source. The calls were made as follows: active = growth percent below 10; inactive = the rest.

As for `C/C=C(/C)C(=O)OC1C=C(CO)C(=O)C(OC(=O)C(C)(O)C(C)Cl)C1C(C)C` (configuration not stated), the growth was -50.1% (active) in the assay on NCI-H23 lung; -19.4% (active) in the assay on NCI-H226 lung; -10.6% (active) with NCI-H322M lung; -1.29% (active) in the assay with HOP-62 NSCLC; -50.2% (active) in the assay on HOP-92 NSCLC; -34.4% (active) in the assay with NCI-H522 lung. Besides, the growth in the assay with A549/ATCC NSCLC was -18% (active); with 786-0 renal, -72.1% (active).

`CCCC(=O)Nc1ccccc1C(=O)O`: the growth was 86.6% in the assay on NCI-H23 lung; 101% in the assay on NCI-H226 lung; 107% with NCI-H322M lung; 96.9% in the assay on HOP-62 NSCLC; 95.7% in the assay on HOP-92 NSCLC; 90.7% in the assay with NCI-H522 lung. In addition, the values for the growth in the assay on A549/ATCC NSCLC and in the assay with 786-0 renal were 94.3% and 112%, respectively.

Turning to `C=CCNC(=S)NNc1ccc([N+](=O)[O-])cn1`, the growth is 93.5% in the assay with NCI-H23 lung; 94.4% in the assay with NCI-H226 lung; 89.7% in the assay with NCI-H322M lung; 105% with HOP-62 NSCLC; 98.1% with HOP-92 NSCLC; 80.4% in the assay with NCI-H522 lung. The growth was 101% with A549/ATCC NSCLC, 105% with 786-0 renal and 110% with COLO 205 colon.

As to `O=C(Nc1ccc(Cl)c(Cl)c1)O/N=C\c1c(Cl)ccc([N+](=O)[O-])c1Cl`, the growth is 27% in the assay with NCI-H23 lung; 58.4% in the assay with NCI-H226 lung; 11.6% in the assay on NCI-H322M lung; -86.3% (active) in the assay with HOP-62 NSCLC; 6.84% (active) in the assay on HOP-92 NSCLC; -90.4% (active) in the assay on NCI-H522 lung. In addition, the growth was 45.5% in the assay on A549/ATCC NSCLC and 5.13% (active) with 786-0 renal.

As to `CCCCN(CCCC)CCCNc1c2c(nc3ccc(Cl)cc13)CCCC2`, the growth is 82% in the assay with NCI-H23 lung; 100% with NCI-H226 lung; 95.4% with NCI-H322M lung; 86.6% with HOP-62 NSCLC; 73.5% with HOP-92 NSCLC; 80.1% in the assay on NCI-H522 lung. Also, the growth with A549/ATCC NSCLC was 94.6%; in the assay with 786-0 renal, -69.6% (active); with COLO 205 colon, 77.4%.

Regarding `O=C(Nc1cccc(Cn2c(=O)[nH]c3ccc(Oc4ncccn4)cc3c2=O)c1)c1cc(Cl)cc(Cl)c1`, the growth in the assay on NCI-H23 lung was 74.1%; with NCI-H226 lung, 44.2%; with NCI-H322M lung it was 57.7%; in the assay on HOP-62 NSCLC, 71.6%; in the assay on HOP-92 NSCLC it was 44.1%; in the assay on NCI-H522 lung, 49.3%. Further, the growth in the assay on A549/ATCC NSCLC is 56%; with 786-0 renal, 72.6%.

Regarding `CC([C@H]1CCC2C3CCC4C[C@@H](N)CC[C@]4(C)C3CC[C@@]21C)N(C)C` (some centres not stated), the growth with NCI-H23 lung was 77.1%; in the assay with NCI-H226 lung, 112%; with NCI-H322M lung it was 77.3%; with HOP-62 NSCLC, 104%; with HOP-92 NSCLC it was 53.1%; in the assay with NCI-H522 lung it was 102%. Moreover, the values for the growth with A549/ATCC NSCLC, in the assay on 786-0 renal and in the assay on COLO 205 colon were 86.1%, 71.7% and 6.07% (active), respectively.

Turning to `CN1CCN(Cc2ccc(NC(=O)c3cncc(C#Cc4c(N)ncc5ccc(F)cc45)c3)cc2C(F)(F)F)CC1`, the growth in the assay with NCI-H23 lung is 30.6%; with NCI-H226 lung, 8.85% (active); in the assay with NCI-H322M lung, 27.7%; in the assay with HOP-62 NSCLC it was 22.1%; in the assay on HOP-92 NSCLC it was -22.7% (active); in the assay on NCI-H522 lung, 49.7%. For the same molecule, the growth in the assay on A549/ATCC NSCLC was 26.5%; in the assay with 786-0 renal, -71.9% (active).

In the case of `CCCNC(=O)Oc1ccc(/C(=C(/CC)Cc2ccccc2)c2ccc(OCCN(CC)CC)cc2)cc1`, the growth in the assay on NCI-H23 lung was 83.8%; with NCI-H226 lung it was 87.3%; with NCI-H322M lung it was 87.4%; with HOP-62 NSCLC, 84.2%; in the assay on HOP-92 NSCLC, 55.7%; in the assay on NCI-H522 lung, 76.8%. The growth with A549/ATCC NSCLC is 63.6%; with 786-0 renal it was 80.7%.

In the case of `COc1ccc2cnc(N)c(C#Cc3cc(C(=O)Nc4ccc(CN5CCN(C)CC5)c(C(F)(F)F)c4)cnc3C)c2c1`, the growth with NCI-H23 lung was 52.3%; in the assay with NCI-H226 lung it was 26.8%; with NCI-H322M lung it was 70.3%; in the assay on HOP-62 NSCLC it was 18.9%; in the assay with HOP-92 NSCLC it was 20.1%; in the assay with NCI-H522 lung it was 69.7%. The values for the growth with A549/ATCC NSCLC and in the assay with 786-0 renal were 61.5% and -50.3% (active), respectively.

As to `CC1(C)NC(=S)NC1=O`, the growth in the assay with NCI-H23 lung is 101%; with NCI-H226 lung it was 99.6%; with NCI-H322M lung, 107%; in the assay with HOP-62 NSCLC, 104%; in the assay on HOP-92 NSCLC, 101%; in the assay with NCI-H522 lung, 116%. The growth is 98% in the assay on A549/ATCC NSCLC, 100% in the assay on 786-0 renal and 108% in the assay with COLO 205 colon.

Turning to `Cc1ccc(C(=O)Nc2ccc(CN3CCN(C)CC3)c(C(F)(F)F)c2)cc1C#Cc1cnc(N)c2ccc(C#N)cc12`, the growth in the assay on NCI-H23 lung was 48.3%; in the assay on NCI-H226 lung it was 54.4%; with NCI-H322M lung it was 73.8%; in the assay on HOP-62 NSCLC, 42.7%; in the assay on HOP-92 NSCLC, 13.7%; in the assay with NCI-H522 lung it was 60.6%. Also, the growth was 36.7% in the assay with A549/ATCC NSCLC and -25% (active) with 786-0 renal.

On to `COc1ccccc1C(=O)Nc1cccc(-c2cc(=O)c3c(OC)c(OC)c(OC)cc3o2)c1`, for which the growth in the assay with NCI-H23 lung is 62.4%; in the assay with NCI-H226 lung, 58.4%; in the assay on NCI-H322M lung, 43.6%; in the assay with HOP-62 NSCLC, 57.8%; with HOP-92 NSCLC, -0.39% (active); in the assay with NCI-H522 lung it was 44.3%. Also, the growth in the assay on A549/ATCC NSCLC is 48.2%; in the assay with 786-0 renal, 45.3%.

Regarding `N/C(=N\O)c1ccncc1`, the growth was 95.6% in the assay with NCI-H23 lung; 117% in the assay on NCI-H226 lung; 101% with NCI-H322M lung; 93.6% in the assay on HOP-62 NSCLC; 107% in the assay on HOP-92 NSCLC; 93.4% in the assay with NCI-H522 lung. For the same molecule, the growth with A549/ATCC NSCLC is 102%; in the assay on 786-0 renal it was 100%; with COLO 205 colon it was 103%.

The values above are taken from PubChem BioAssay (NCI).
